Experimental data from PubChem BioAssay AID1159580 (chemical genetic matrix, 2015).
Several values for one entry are separate records, joined by “and”; a condition that tells them apart may be missing. Equal entries are not always repeated. About 2,000 (36%) of roughly 5,500 compounds were called active. About 18% were inconclusive and are not listed. Rule as the data show it: active = normalized growth mostly below about 0.91 (no sharp cut-off); inconclusive = no clear call, values can overlap the other calls; inactive = mostly above about 0.92. The list shows a part of the results.

Experiment: chemical genetic growth profiling, strain panel (AID 1159580);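 also: tested at 20 µM; growth read once vehicle control cultures reached saturation at 30 °C; 1 = growth at the plate median or of vehicle wells; lower values mean less growth of the strain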
Conditions: growth OD

Measured: normalized growth

NC(=O)c1cccc(N)c1
inactive: S. cerevisiae deletion strains, locus YJR043C, strain POL32, stronger effect = lower value 1.01 | S. cerevisiae deletion strains, locus YJR075W, strain HOC1, stronger effect = lower value 1.01 | S. cerevisiae deletion strains, locus YKL009W, strain mrt4, stronger effect = lower value 0.996 | S. cerevisiae deletion strains, locus YKL068W, stronger effect = lower value 0.993 | S. cerevisiae deletion strains, locus YKL085W, strain MDH1 (second series), stronger effect = lower value 1 | S. cerevisiae deletion strains, locus YKL085W, strain MDH1, stronger effect = lower value 1 | S. cerevisiae deletion strains, locus YKL160W, strain elf1, stronger effect = lower value 0.984 | S. cerevisiae deletion strains, locus YKL190W, strain CNB1, stronger effect = lower value 1.02 | S. cerevisiae deletion strains, locus YKR001C, strain vps1, stronger effect = lower value 0.996 | S. cerevisiae deletion strains, locus YKR026C, strain gcn3, stronger effect = lower value 0.977 | S. cerevisiae deletion strains, locus YKR091W, strain srl3, stronger effect = lower value 0.977 | S. cerevisiae deletion strains, locus YLL001W, strain dnm1, stronger effect = lower value 0.93 | S. cerevisiae deletion strains, locus YLL026W, stronger effect = lower value 0.984 | S. cerevisiae deletion strains, locus YLL041C, strain sdh2, stronger effect = lower value 0.97 | S. cerevisiae deletion strains, locus YLR027C, strain aat2, stronger effect = lower value 0.997 | S. cerevisiae deletion strains, locus YLR039C, strain RIC1, stronger effect = lower value 1 | S. cerevisiae deletion strains, locus YLR058C, strain SHM2, stronger effect = lower value 1.01 | S. cerevisiae deletion strains, locus YLR102C, strain apc9, stronger effect = lower value 0.998 | S. cerevisiae deletion strains, locus YLR221C, strain rsa3, stronger effect = lower value 0.962 | S. cerevisiae deletion strains, locus YLR258W, strain gsy2, stronger effect = lower value 0.972 | S. cerevisiae deletion strains, locus YLR262C, strain YPT6 (second series), stronger effect = lower value 0.966 | S. cerevisiae deletion strains, locus YLR262C, strain YPT6, stronger effect = lower value 1.01 | S. cerevisiae deletion strains, locus YLR268W, strain sec22, stronger effect = lower value 0.996 | S. cerevisiae deletion strains, locus YLR320W, strain mms22, stronger effect = lower value 0.988 | S. cerevisiae deletion strains, locus YLR330W, strain CHS5, stronger effect = lower value 1.01 | S. cerevisiae deletion strains, locus YLR342W, strain FKS1 (second series), stronger effect = lower value 1.01 | S. cerevisiae deletion strains, locus YLR342W, strain FKS1, stronger effect = lower value 0.942 | S. cerevisiae deletion strains, locus YLR357W, strain rsc2, stronger effect = lower value 0.976 | S. cerevisiae deletion strains, locus YLR370C, strain arc18, stronger effect = lower value 0.941 | S. cerevisiae deletion strains, locus YLR371W, strain rom2, stronger effect = lower value 1 | S. cerevisiae deletion strains, locus YLR384C, strain iki3, stronger effect = lower value 0.992 | S. cerevisiae deletion strains, locus YLR418C, strain cdc73, stronger effect = lower value 1.01 | S. cerevisiae deletion strains, locus YML016C, strain PPZ1, stronger effect = lower value 1 | S. cerevisiae deletion strains, locus YML032C, strain rad52, stronger effect = lower value 0.993 | S. cerevisiae deletion strains, locus YML120C, strain ndi1, stronger effect = lower value 0.994 | S. cerevisiae deletion strains, locus YML124C, strain tub3, stronger effect = lower value 0.995 | S. cerevisiae deletion strains, locus YMR058W, strain fet3, stronger effect = lower value 0.965 | S. cerevisiae deletion strains, locus YMR078C, strain ctf18, stronger effect = lower value 0.999 | S. cerevisiae deletion strains, locus YMR125W, strain sto1, stronger effect = lower value 0.976 | S. cerevisiae deletion strains, locus YMR129W, stronger effect = lower value 1.01 | S. cerevisiae deletion strains, locus YMR205C, strain PFK2, stronger effect = lower value 0.991 | S. cerevisiae deletion strains, locus YMR223W, strain ubp8, stronger effect = lower value 0.993 | S. cerevisiae deletion strains, locus YMR231W, strain pep5, stronger effect = lower value 0.984 | S. cerevisiae deletion strains, locus YMR263W, strain SAP30, stronger effect = lower value 1.02 | S. cerevisiae deletion strains, locus YMR307W, strain GAS1, stronger effect = lower value 1.02 | S. cerevisiae deletion strains, locus YNL067W, strain RPL9B, stronger effect = lower value 1.01 | S. cerevisiae deletion strains, locus YNL071W, strain lat1, stronger effect = lower value 0.961 | S. cerevisiae deletion strains, locus YNL128W, strain TEP1, stronger effect = lower value 1.01 | S. cerevisiae deletion strains, locus YNL153C, strain GIM3, stronger effect = lower value 1.01 | S. cerevisiae deletion strains, locus YNL175C, strain NOP13, stronger effect = lower value 1.02 | S. cerevisiae deletion strains, locus YNL197C, strain WHI3, stronger effect = lower value 1.01 | S. cerevisiae deletion strains, locus YNL209W, strain ssb2, stronger effect = lower value 0.985 | S. cerevisiae deletion strains, locus YNL224C, strain SQS1, stronger effect = lower value 1.02 | S. cerevisiae deletion strains, locus YNL233W, strain BNI4, stronger effect = lower value 0.999 | S. cerevisiae deletion strains, locus YNL248C, strain rpa49, stronger effect = lower value 0.974 | S. cerevisiae deletion strains, locus YNL250W, strain rad50, stronger effect = lower value 0.988 | S. cerevisiae deletion strains, locus YNL271C, strain bni1, stronger effect = lower value 0.989 | S. cerevisiae deletion strains, locus YNL298W, strain CLA4, stronger effect = lower value 1.01 | S. cerevisiae deletion strains, locus YNL307C, strain MCK1, stronger effect = lower value 0.996 | S. cerevisiae deletion strains, locus YNL322C, strain KRE1 (second series), stronger effect = lower value 0.968 | S. cerevisiae deletion strains, locus YNL322C, strain KRE1, stronger effect = lower value 1.01 | S. cerevisiae deletion strains, locus YNR049C, strain mso1, stronger effect = lower value 0.965 | S. cerevisiae deletion strains, locus YNR052C, strain pop2, stronger effect = lower value 1 | S. cerevisiae deletion strains, locus YOL006C, strain TOP1, stronger effect = lower value 1.06 | S. cerevisiae deletion strains, locus YOL012C, strain htz1 1 | S. cerevisiae deletion strains, locus YOL147C, strain pex11, stronger effect = lower value 1 | S. cerevisiae deletion strains, locus YOR001W, strain rrp6, stronger effect = lower value 0.97 | S. cerevisiae deletion strains, locus YOR061W, strain CKA2, stronger effect = lower value 1 | S. cerevisiae deletion strains, locus YOR069W, strain VPS5, stronger effect = lower value 1.01 | S. cerevisiae deletion strains, locus YOR070C, strain gyp1, stronger effect = lower value 1.02 | S. cerevisiae deletion strains, locus YOR080W, strain dia2, stronger effect = lower value 0.981 | S. cerevisiae deletion strains, locus YOR083W, strain WHI5 (second series), stronger effect = lower value 1.02 | S. cerevisiae deletion strains, locus YOR083W, strain WHI5, stronger effect = lower value 0.994 | S. cerevisiae deletion strains, locus YOR106W, strain vam3, stronger effect = lower value 0.972 | S. cerevisiae deletion strains, locus YOR136W, strain idh2, stronger effect = lower value 0.993 | S. cerevisiae deletion strains, locus YOR144C, strain elg1, stronger effect = lower value 0.992 | S. cerevisiae deletion strains, locus YOR184W, strain ser1, stronger effect = lower value 1 | S. cerevisiae deletion strains, locus YOR265W, strain rbl2, stronger effect = lower value 0.968 | S. cerevisiae deletion strains, locus YOR270C, strain vph1, stronger effect = lower value 0.995 | S. cerevisiae deletion strains, locus YOR290C, strain snf2, stronger effect = lower value 0.974 | S. cerevisiae deletion strains, locus YOR316C, strain cot1, stronger effect = lower value 1 | S. cerevisiae deletion strains, locus YPL051W, strain arl3, stronger effect = lower value 1 | S. cerevisiae deletion strains, locus YPL055C, strain LGE1, stronger effect = lower value 1.06 | S. cerevisiae deletion strains, locus YPL078C, strain atp4, stronger effect = lower value 0.963 | S. cerevisiae deletion strains, locus YPL106C, strain sse1, stronger effect = lower value 0.964 | S. cerevisiae deletion strains, locus YPL240C, strain hsp82, stronger effect = lower value 0.984 | S. cerevisiae deletion strains, locus YPL241C, strain CIN2, stronger effect = lower value 1.01 and 1 | S. cerevisiae deletion strains, locus YPR119W, strain clb2, stronger effect = lower value 0.988 | S. cerevisiae deletion strains, locus YPR141C, strain kar3, stronger effect = lower value 0.996 | S. cerevisiae deletion strains, locus YPR163C, strain tif3, stronger effect = lower value 1 | S. cerevisiae deletion strains, locus YPR167C, strain met16, stronger effect = lower value 0.996 | S. cerevisiae deletion strains, strain wtn01, stronger effect = lower value 0.983 | S. cerevisiae strains, strain wild type, stronger effect = lower value 1
